Common to all, as to assay: DAPPL (digital affinity profiling via proximity ligation, sequencing); 10 mM Tris-HCl pH 7.5, 50 mM NaCl, 1 mM DTT, 4% glycerol, room temperature, 30 min; GST-TFs on glutathione beads, 16-mer random dsDNA library, 0.1% formaldehyde crosslink after washing; high values mean tight binding
In one assay the target is T1, FEV (Homo sapiens, UniProt Q99581 1-238).
T1 sequence: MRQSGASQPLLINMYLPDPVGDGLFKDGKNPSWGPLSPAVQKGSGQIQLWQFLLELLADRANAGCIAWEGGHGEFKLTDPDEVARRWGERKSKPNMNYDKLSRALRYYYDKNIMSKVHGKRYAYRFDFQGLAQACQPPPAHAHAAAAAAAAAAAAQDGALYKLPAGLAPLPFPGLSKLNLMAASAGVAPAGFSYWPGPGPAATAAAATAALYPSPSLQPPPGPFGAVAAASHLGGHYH
As to conditions: protein: recombinant; tags: N-terminal GST; dsDNA, one strand shown. Put shortly: (§1)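 Human transcription factors were made in yeast as GST fusions, captured on glutathione beads and barcoded with DNA. With a tag-only sample included, the pool was incubated with 200 nmole of a random double-stranded 16-mer DNA library in Tris/NaCl/DTT/glycerol buffer at room temperature for 30 min, then crosslinked with 0.1% formaldehyde after washing, ligated by proximity, amplified and sequenced. For binding signal, each hexamer's read frequency for a factor is divided by its frequency for the tag-only sample.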

The next assay addresses ETV5 (Homo sapiens, UniProt P41161 1-510). As to conditions: protein: recombinant; tags: N-terminal GST; dsDNA, one strand shown. The method, boiled down: as §1
The next assay addresses HSF1 (Homo sapiens, UniProt Q00613 1-529). As to conditions: protein: recombinant; tags: N-terminal GST; chain copies: 3; dsDNA, one strand shown. Put shortly:
as §1

The target in another assay is T2, SPIC (Homo sapiens, UniProt Q8N5J4 1-248).
T2 sequence: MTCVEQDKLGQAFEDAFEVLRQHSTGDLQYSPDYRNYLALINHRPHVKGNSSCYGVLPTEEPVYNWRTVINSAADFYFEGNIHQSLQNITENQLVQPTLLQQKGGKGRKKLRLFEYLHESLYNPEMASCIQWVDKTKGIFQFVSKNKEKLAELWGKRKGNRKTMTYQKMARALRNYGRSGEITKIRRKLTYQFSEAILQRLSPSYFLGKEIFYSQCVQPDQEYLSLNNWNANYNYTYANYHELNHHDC
As to conditions: protein: recombinant; tags: N-terminal GST; dsDNA, one strand shown. Put shortly: as §1

The target in a further assay is ELF4 (Homo sapiens, UniProt Q99607 1-663). As to conditions: protein: recombinant; tags: N-terminal GST; dsDNA, one strand shown. The method, boiled down:
as §1

The target of the next assay is T3, ELK4 (Homo sapiens, UniProt P28324-2 1-405).
T3 sequence: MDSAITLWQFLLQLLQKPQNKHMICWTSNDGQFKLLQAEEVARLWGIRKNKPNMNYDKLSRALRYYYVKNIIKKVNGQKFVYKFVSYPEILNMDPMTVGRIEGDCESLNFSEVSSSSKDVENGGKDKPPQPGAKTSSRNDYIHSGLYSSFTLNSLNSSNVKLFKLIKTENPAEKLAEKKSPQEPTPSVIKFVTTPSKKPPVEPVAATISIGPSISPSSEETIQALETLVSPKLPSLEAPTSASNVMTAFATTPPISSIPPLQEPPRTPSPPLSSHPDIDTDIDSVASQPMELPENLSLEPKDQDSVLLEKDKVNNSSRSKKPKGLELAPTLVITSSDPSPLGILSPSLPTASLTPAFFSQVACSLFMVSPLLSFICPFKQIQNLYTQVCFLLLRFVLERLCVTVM
As to conditions: protein: recombinant; tags: N-terminal GST; dsDNA, one strand shown. The method, boiled down: as §1

The next assay concerns the target T4, ETV2 (Homo sapiens, UniProt O00321 1-342).
T4 sequence: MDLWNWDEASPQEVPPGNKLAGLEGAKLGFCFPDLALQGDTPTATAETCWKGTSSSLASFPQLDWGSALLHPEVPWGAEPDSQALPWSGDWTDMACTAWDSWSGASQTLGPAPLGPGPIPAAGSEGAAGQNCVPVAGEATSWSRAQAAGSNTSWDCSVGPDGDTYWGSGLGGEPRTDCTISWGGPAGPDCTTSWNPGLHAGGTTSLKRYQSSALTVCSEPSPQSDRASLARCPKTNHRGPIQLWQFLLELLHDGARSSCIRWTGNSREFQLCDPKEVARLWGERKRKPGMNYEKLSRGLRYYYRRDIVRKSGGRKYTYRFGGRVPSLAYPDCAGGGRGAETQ
As to conditions: protein: recombinant; tags: N-terminal GST; dsDNA, one strand shown. Put shortly:
as §1

The target in a further assay is T5, ELF3 (Homo sapiens, UniProt P78545 1-371).
T5 sequence: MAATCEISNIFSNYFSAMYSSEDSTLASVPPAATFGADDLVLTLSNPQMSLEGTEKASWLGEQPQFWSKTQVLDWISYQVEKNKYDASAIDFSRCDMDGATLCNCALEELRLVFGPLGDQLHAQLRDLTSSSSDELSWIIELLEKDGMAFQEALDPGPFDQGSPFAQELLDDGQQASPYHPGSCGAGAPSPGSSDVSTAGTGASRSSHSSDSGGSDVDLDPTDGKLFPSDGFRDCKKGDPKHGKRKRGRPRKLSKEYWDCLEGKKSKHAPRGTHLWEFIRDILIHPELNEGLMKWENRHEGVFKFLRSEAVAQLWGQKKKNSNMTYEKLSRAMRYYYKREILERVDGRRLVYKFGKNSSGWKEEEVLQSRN
As to conditions: protein: recombinant; tags: N-terminal GST; dsDNA, one strand shown. Put shortly:
as §1

Another assay concerns the target CRX (Homo sapiens, UniProt O43186 1-299). As to conditions: protein: recombinant; tags: N-terminal GST; dsDNA, one strand shown. The method, boiled down: as §1
A further assay deals with ETV1 (Homo sapiens, UniProt P50549 1-477). As to conditions: protein: recombinant; tags: N-terminal GST; dsDNA, one strand shown. Put shortly: as §1
Another assay deals with T6, ERF (Homo sapiens, UniProt P50548 1-548).
T6 sequence: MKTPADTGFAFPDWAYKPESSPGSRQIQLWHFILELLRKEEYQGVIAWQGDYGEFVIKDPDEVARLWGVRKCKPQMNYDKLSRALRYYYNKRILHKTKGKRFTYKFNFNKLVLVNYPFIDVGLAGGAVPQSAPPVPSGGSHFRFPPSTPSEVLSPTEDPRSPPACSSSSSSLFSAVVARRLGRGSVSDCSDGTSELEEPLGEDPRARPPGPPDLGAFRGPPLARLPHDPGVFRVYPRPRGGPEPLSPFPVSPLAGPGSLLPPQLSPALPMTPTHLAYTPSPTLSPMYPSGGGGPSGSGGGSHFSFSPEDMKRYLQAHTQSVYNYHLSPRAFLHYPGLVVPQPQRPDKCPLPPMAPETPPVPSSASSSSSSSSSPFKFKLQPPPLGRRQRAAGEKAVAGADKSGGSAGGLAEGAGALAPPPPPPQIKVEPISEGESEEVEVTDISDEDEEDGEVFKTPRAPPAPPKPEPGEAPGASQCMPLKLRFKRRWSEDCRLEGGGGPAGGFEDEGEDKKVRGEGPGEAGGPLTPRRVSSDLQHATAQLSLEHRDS
As to conditions: protein: recombinant; tags: N-terminal GST; dsDNA, one strand shown. The method, boiled down: as §1

For the next assay, the target named is T7, ETV3L (Homo sapiens, UniProt Q6ZN32 1-361).
T7 sequence: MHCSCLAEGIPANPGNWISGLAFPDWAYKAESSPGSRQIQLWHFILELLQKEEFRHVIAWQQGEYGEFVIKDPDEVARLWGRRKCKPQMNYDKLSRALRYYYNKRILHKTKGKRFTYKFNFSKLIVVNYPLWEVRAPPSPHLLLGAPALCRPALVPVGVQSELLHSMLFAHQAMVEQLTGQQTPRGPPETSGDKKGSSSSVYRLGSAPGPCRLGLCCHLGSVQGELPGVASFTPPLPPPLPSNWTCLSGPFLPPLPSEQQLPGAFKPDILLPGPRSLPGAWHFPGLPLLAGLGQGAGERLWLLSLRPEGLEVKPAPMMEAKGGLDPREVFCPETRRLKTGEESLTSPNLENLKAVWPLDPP
As to conditions: protein: recombinant; tags: N-terminal GST; dsDNA, one strand shown. The method, boiled down: as §1

Another assay addresses T8, ETS2 (Homo sapiens, UniProt P15036 1-469).
T8 sequence: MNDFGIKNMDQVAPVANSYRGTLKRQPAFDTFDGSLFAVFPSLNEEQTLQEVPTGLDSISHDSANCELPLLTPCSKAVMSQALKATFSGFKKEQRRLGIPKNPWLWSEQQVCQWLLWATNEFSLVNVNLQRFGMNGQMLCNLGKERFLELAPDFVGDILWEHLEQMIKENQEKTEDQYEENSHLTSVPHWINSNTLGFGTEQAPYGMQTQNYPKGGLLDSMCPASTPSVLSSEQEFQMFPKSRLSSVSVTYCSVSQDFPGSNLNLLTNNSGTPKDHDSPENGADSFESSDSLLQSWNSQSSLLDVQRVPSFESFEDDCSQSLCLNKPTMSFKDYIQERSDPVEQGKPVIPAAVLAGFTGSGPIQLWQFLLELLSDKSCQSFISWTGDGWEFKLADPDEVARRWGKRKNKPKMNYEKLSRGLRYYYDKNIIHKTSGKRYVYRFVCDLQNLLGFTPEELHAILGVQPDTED
As to conditions: protein: recombinant; tags: N-terminal GST; dsDNA, one strand shown. Put shortly: as §1

Another assay concerns the target T9, SPDEF (Homo sapiens, UniProt O95238 1-335).
T9 sequence: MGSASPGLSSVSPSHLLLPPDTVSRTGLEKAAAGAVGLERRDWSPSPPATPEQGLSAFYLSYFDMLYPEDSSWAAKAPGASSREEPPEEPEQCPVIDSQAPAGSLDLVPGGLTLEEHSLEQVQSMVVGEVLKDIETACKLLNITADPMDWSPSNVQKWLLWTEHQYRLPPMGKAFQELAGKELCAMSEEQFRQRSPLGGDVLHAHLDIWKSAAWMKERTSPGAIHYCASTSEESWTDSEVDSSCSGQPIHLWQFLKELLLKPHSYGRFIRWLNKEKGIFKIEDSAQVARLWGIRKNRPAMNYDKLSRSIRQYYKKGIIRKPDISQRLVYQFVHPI
As to conditions: protein: recombinant; tags: N-terminal GST; dsDNA, one strand shown. The method, boiled down:
as §1

Another assay addresses T10, ETV7 (Homo sapiens, UniProt Q9Y603 1-341).
T10 sequence: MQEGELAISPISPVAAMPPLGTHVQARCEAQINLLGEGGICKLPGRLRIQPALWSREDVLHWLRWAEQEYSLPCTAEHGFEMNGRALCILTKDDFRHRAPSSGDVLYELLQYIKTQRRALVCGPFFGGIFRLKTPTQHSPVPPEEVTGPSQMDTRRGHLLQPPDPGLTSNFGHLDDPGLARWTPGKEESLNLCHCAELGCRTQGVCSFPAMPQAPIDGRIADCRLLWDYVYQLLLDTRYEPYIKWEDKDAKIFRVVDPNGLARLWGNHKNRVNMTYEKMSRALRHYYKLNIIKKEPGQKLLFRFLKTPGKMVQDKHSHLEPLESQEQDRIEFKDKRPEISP
As to conditions: protein: recombinant; tags: N-terminal GST; dsDNA, one strand shown. The method, boiled down: as §1

The next assay addresses T11, ELF5 (Homo sapiens, UniProt Q9UKW6-2 1-255).
T11 sequence: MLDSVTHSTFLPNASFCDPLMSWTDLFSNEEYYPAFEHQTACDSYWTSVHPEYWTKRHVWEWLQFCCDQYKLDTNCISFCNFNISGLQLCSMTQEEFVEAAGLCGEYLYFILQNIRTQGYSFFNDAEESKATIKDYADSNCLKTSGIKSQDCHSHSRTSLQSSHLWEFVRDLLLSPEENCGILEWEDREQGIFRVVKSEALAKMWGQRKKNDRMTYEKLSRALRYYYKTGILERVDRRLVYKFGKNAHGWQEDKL
As to conditions: protein: recombinant; tags: N-terminal GST; dsDNA, one strand shown. The method, boiled down:
as §1

The next assay deals with T12, ETV3 (Homo sapiens, UniProt P41162-2 1-143).
T12 sequence: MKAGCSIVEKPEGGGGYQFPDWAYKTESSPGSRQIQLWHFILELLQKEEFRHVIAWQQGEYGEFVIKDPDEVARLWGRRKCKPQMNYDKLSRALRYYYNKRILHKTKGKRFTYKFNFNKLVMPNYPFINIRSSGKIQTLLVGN
As to conditions: protein: recombinant; tags: N-terminal GST; dsDNA, one strand shown. Put shortly:
as §1

Another assay concerns the target ETV6 (Homo sapiens, UniProt P41212 1-452). As to conditions: protein: recombinant; tags: N-terminal GST; dsDNA, one strand shown. Put shortly: as §1

Sequence of HSF1 (Q00613 whole entry): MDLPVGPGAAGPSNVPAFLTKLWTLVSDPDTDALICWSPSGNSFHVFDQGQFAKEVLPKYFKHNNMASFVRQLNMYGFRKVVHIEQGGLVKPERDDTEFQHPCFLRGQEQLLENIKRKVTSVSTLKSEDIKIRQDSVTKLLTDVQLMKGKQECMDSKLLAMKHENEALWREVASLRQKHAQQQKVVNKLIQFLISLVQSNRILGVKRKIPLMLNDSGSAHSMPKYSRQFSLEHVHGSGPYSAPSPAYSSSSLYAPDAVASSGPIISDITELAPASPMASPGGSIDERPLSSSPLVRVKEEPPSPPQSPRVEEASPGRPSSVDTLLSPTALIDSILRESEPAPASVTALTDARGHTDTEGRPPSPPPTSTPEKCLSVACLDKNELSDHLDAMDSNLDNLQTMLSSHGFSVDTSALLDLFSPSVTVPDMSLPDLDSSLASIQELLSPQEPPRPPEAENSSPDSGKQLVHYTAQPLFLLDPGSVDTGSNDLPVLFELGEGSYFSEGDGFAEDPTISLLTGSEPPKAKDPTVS
Sequence of ETV6 (P41212 whole entry): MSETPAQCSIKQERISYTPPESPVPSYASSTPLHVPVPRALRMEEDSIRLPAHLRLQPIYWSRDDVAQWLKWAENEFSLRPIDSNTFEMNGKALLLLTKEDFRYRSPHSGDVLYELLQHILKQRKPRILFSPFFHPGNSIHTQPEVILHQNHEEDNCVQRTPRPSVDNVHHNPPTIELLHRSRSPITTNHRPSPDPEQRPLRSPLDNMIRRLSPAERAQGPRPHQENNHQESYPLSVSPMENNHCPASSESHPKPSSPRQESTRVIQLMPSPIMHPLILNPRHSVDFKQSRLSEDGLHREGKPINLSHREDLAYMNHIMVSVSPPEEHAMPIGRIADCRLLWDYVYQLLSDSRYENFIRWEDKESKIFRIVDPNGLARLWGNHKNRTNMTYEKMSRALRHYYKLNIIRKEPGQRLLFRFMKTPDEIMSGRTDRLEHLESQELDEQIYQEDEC
Sequence of ETV5 (P41161 whole entry): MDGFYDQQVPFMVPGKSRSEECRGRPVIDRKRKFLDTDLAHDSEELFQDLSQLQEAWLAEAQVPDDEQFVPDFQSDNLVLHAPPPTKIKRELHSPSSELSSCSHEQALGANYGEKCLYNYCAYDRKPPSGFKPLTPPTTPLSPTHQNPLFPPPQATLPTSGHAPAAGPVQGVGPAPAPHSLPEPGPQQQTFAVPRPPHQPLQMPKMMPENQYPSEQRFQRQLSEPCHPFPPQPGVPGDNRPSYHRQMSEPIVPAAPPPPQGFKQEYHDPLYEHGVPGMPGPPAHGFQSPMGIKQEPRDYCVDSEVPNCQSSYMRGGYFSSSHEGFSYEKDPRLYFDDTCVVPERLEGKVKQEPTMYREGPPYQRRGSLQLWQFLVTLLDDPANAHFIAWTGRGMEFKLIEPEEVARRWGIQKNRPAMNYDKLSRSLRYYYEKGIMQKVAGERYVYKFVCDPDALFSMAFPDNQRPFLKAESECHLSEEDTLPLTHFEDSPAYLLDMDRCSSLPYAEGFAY
Sequence of ETV1 (P50549 whole entry): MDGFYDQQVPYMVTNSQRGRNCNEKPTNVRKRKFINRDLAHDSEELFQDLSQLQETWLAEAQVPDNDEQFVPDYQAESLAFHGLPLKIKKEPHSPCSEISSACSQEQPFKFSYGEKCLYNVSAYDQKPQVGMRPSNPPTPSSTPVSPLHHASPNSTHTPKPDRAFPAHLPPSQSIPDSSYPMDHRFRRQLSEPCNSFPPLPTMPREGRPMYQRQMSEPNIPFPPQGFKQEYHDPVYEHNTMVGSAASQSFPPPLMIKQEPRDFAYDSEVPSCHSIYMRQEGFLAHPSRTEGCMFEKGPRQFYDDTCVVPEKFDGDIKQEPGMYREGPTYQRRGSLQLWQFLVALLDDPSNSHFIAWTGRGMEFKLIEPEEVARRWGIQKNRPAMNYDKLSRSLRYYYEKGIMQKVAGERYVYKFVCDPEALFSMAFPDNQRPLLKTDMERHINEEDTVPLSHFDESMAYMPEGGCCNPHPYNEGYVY
Sequence of CRX (O43186 whole entry): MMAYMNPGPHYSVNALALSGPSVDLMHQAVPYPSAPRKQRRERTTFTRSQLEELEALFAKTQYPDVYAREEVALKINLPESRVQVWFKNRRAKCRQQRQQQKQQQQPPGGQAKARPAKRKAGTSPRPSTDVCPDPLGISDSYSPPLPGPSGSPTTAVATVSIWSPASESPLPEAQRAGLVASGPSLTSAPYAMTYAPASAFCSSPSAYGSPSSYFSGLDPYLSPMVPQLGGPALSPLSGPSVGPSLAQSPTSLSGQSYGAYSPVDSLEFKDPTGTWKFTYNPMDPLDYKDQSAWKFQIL
Sequence of ELF4 (Q99607 whole entry): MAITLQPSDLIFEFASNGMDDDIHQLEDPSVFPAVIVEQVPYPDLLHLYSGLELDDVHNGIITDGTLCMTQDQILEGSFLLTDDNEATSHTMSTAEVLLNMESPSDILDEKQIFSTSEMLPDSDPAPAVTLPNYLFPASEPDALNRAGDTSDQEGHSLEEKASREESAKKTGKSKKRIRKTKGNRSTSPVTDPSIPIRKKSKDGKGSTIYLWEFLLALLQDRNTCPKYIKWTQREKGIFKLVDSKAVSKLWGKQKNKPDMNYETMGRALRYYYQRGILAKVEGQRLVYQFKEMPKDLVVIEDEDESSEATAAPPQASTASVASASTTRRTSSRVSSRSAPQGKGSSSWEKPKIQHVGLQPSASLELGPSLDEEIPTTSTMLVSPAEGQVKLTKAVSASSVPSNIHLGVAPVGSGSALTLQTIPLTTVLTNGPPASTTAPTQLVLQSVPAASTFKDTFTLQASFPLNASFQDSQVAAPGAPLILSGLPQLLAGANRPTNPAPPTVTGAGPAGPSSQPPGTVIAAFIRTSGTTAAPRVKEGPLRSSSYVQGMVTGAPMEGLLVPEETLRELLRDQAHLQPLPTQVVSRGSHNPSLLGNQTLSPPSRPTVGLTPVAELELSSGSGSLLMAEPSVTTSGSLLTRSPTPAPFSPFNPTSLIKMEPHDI

Turning to ACTTTC, the binding signal with FEV is 1.49 fold enrichment (6-mer frequency, TF over GST control); with ETV5, 1.65 fold enrichment (6-mer frequency, TF over GST control); with HSF1, 2.49 fold enrichment (6-mer frequency, TF over GST control); in the assay with SPIC it was 1.6 fold enrichment (6-mer frequency, TF over GST control); in the assay with ELF4, 1.53 fold enrichment (6-mer frequency, TF over GST control); with ELK4 it was 1.86 fold enrichment (6-mer frequency, TF over GST control). Besides, the binding signal was 1.62 fold enrichment (6-mer frequency, TF over GST control) with ETV2; 1.6 fold enrichment (6-mer frequency, TF over GST control) with ELF3; 1.63 fold enrichment (6-mer frequency, TF over GST control) in the assay with CRX; 1.7 fold enrichment (6-mer frequency, TF over GST control) in the assay with ETV1; 1.63 fold enrichment (6-mer frequency, TF over GST control) with ERF; 1.59 fold enrichment (6-mer frequency, TF over GST control) with ETV3L. Further, the binding signal in the assay with ETS2 is 1.6 fold enrichment (6-mer frequency, TF over GST control); in the assay with SPDEF, 1.51 fold enrichment (6-mer frequency, TF over GST control); with ETV7, 1.51 fold enrichment (6-mer frequency, TF over GST control); with ELF5 it was 1.74 fold enrichment (6-mer frequency, TF over GST control); with ETV3, 1.63 fold enrichment (6-mer frequency, TF over GST control); in the assay with ETV6, 1.57 fold enrichment (6-mer frequency, TF over GST control).

Values taken from article PMC7862700, “An all-to-all approach to the identification of sequence-specific readers for epigenetic DNA modifications on cytosine”.
